Data taken from PubChem BioAssay (Tox21).
Where “and” joins values, the source holds several entries; their conditions need not be identical. Equal values may be shown once. Inconclusive results are not listed. More than one record can exist for a structure, and the calls need not agree. Calls of active or inactive are those of the source. Unless noted, the call rests on the fitted dose curve; in most records, active means well fitted curve in the direction sought with a large enough effect in the repeat runs; inconclusive means weak or mixed curves; inactive means no such curve, though single readings can be large; an effect the other way counts as inactive or inconclusive.

Columns and labels:
[1] = qHTS assay to identify small molecule antagonists of the androgen receptor (AR) signaling pathway using the MDA cell line in the presence of 0.5 nM R1881 - cell viability counter screen (AID 1259242); further: nearly all actives have a fitted effect of over 45% in size; further: potency means the concentration at half of the fitted maximal effect
Method in brief: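 Human breast carcinoma MDA-kb2 cells, cultured without CO2, receive compounds alongside 0.5 nM (final) R1881 agonist. After 16 hr at 37C, viability is taken as live-cell protease signal.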

[2] = qHTS assay to identify small molecule HDAC inhibitors (AID 1259364);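 further: wild-type HCT-116 cells with endogenous class I/II HDAC activity; top concentration of the series differs between compounds; nearly all actives have a fitted effect of over 45% in size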
Method in brief: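 After a 2 hr compound incubation (37C, 5% CO2), HCT-116 cells seeded at 1,500/well the day before received HDAC-Glo reagent; signal read as luminescence after 30 min at room temperature.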

[3] = qHTS assay to identify small molecule HDAC inhibitors - cell viability counter screen (AID 1259365); further: series mostly up to about 92 µM; nearly all actives have a fitted effect of over 50% in size
Method in brief: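 HCT-116 wild-type, overnight attachment; 2hr drug exposure, 37C; CellTiter-Glo luminescent ATP readout after 30min RT.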

[4] = qHTS assay to identify small molecule agonists of the sonic hedgehog signaling (Shh) pathway - cell viability counter screen (AID 1259366); further: nearly all actives have a fitted effect of over 50% in size; further: potency means the concentration at half of the fitted maximal effect
Method in brief: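 Compounds in DMSO were pin-transferred onto 3T3 Gli1-Luc cells that had settled 4hr; plates then stood 24hr at 37C and 5% CO2. One hour before the end, CellTiter-Fluor was added and fluorescence recorded.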

[5] = qHTS assay to identify small molecule antagonists of the sonic hedgehog signaling (Shh) pathway - cell viability counter screen (AID 1259367); further: nearly all actives have a fitted effect of over 55% in size; further: potency means the concentration at half of the fitted maximal effect
Method in brief: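 Conditioned medium drove Shh signaling in 3T3 Gli1-Luc cells exposed to compounds at 37C and 5% CO2. Viability was determined from CellTiter-Fluor fluorescence, with reagent incubated 1 hr after 23 hr of treatment.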

[6] = qHTS assay to identify small molecule agonists of the sonic hedgehog signaling (Shh) pathway (AID 1259368; calls by dose curve;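 further: NIH/3T3-derived 3T3Gli1-Luc cells carrying a stable Gli1-driven firefly luciferase reporter; series mostly up to about 92 µM; nearly all actives have a fitted effect of over 15% in size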)
Method in brief: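 Stable NIH/3T3 Gli1-Luc reporter clone; 24 hr cpd exposure after a 4 hr settling period; luminescence endpoint.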

[7] = qHTS assay to identify small molecule antagonists of the sonic hedgehog signaling (Shh) pathway (AID 1259369; calls by dose curve; further: nearly all actives have a fitted effect of over 45% in size; further: potency means the concentration at half of the fitted maximal effect)
Method in brief: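 Gli1 transcriptional reporter (firefly Luc) in NIH/3T3 background, conditioned-medium activated. 24hr exposure, luminescence endpoint.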

[8] = qHTS assay to identify small molecule agonists of the androgen receptor (AR) signaling pathway in the presence of an antagonist - cell viability counter screen (AID 1259379); further: nearly all actives have a fitted effect of over 25% in size; further: potency means the concentration at half of the fitted maximal effect
Method in brief: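 Counter screen for cell viability run in parallel with the AR agonist-mode luciferase assay. MDA-kb2 cells were co-treated with nilutamide (3.0uM final) and compounds, then incubated 16 hr at 37C, and CellTiter-Fluor fluorescence was measured.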

[9] = qHTS assay to identify small molecule antagonists of the estrogen receptor beta (ER-beta) signaling pathway - cell viability counter screen (AID 1259382); further: series mostly up to about 92 µM; nearly all actives have a fitted effect of over 55% in size
Method in brief: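 HEK293T ER-beta-UAS-bla, 2% charcoal-stripped FBS; compounds + 1nM E2 16 hr 37C; CellTiter-Glo luminescence, 30 min RT.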

[10] = qHTS assay to identify small molecule agonists or antagonists of the thyroid stimulating hormone receptor (TSHR) signaling pathway - wild type cell line counter screen (AID 1259384; calls by dose curve)
Method in brief: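 Wild-type HEK293 cells were plated 18 h at 37 C/5% CO2, pin-dosed with compound plus Ro20-1724 medium, held 30 min at room temperature, then given cAMP-d2 and anti-cAMP-cryptate; fluorescence was read after 1 h. Fifteen concentrations, triplicate.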

[11] = molecular target: Thyrotropin receptor (Homo sapiens) (UniProt P16473); experiment: qHTS assay to identify small molecule antagonists of the thyroid stimulating hormone receptor (TSHR) signaling pathway (AID 1259385; calls by dose curve; further: nearly all actives have a fitted effect of over 20% in size)
Method in brief: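 TSHR-HEK293 cells were plated and held 18 h at 37C/5% CO2, then given compound plus Ro20-1724 and stimulated with TSH at 1.5 ng/mL final. After 30 min at room temperature, cAMP was detected with cAMP-d2/anti-cAMP-cryptate (1 h) by fluorescence.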

[12] = molecular target: Estrogen receptor (Homo sapiens) (UniProt P03372); experiment: qHTS assay to identify small molecule antagonists of the estrogen receptor alpha (ER-alpha) signaling pathway using the BG1 cell line in the presence of 0.1 nM 17-beta-estradiol (AID 1259244); further: nearly all actives have a fitted effect of over 50% in size
Method in brief: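 Seeding of stripped-serum-adapted VM7Luc4E2 cells, 24 h attachment, compound transfer, then 0.1 nM final 17beta-estradiol; after 22 h incubation, ONE-Glo reagent and luminescence reading.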

[13] = molecular target: Estrogen receptor beta (Homo sapiens) (UniProt Q92731); experiment: qHTS assay to identify small molecule agonists of the estrogen receptor beta (ER-beta) signaling pathway (AID 1259377; active means well fitted activation curve with a large enough effect in the signal ratio in the repeat runs, not every such curve was filed as active; the % refers to the signal ratio)
Method in brief: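 qHTS in ER-beta-UAS-bla HEK293T cells: 6 hr settling, then 16 hr compound at 37C, then LiveBLAzer substrate 2 h at RT before fluorescence reading.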

[14] = molecular target: Estrogen receptor beta (Homo sapiens) (UniProt Q92731); experiment: qHTS assay to identify small molecule antagonists of the estrogen receptor beta (ER-beta) signaling pathway (AID 1259378; active means well fitted inhibition curve with a large enough effect in the signal ratio in the repeat runs, not every such curve was filed as active; the % refers to the signal ratio)
Method in brief: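 ER-beta-UAS-bla HEK293T (GripTite) cells in 2% charcoal-stripped FBS medium were preincubated 6 hr at 37C, dosed with compound, then stimulated with 1 nM E2 (final) for 16 hr; beta-lactamase reporter read by B/G FRET fluorescence after 2 hr substrate loading.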

[15] = qHTS assay to identify small molecule agonists of the estrogen receptor beta (ER-beta) signaling pathway - cell viability counter screen (AID 1259380); further: nearly all actives have a fitted effect of over 30% in size
Method in brief: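 In this qHTS counter screen, HEK293T cells carrying an ER-beta/UAS beta-lactamase reporter, grown in 2% charcoal-stripped FBS, received compound for 16 hr; ATP-based CellTiter-Glo luminescence was then read after 30 min at room temperature.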

[16] = molecular target: Estrogen receptor (Homo sapiens) (UniProt P03372); experiment: qHTS assay to identify small molecule agonists of the estrogen receptor alpha (ER-alpha) signaling pathway in the presence of an antagonist (AID 1259383; calls by dose curve; further: top concentration of the series differs between compounds; nearly all actives have a fitted effect of over 15% in size)
Method in brief: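 ER-alpha agonism measured under antagonist challenge: 10.0nM ICI-182,780 (final) plus compound, 15 concentrations, 22hr, VM7Luc4E2 ERE-luciferase cells. Read by luminescence.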

[17] = qHTS assay to identify small molecule phospholipidosis (PLD) inducers (AID 1259344; active means well fitted curve in the direction sought with a large enough effect; an effect the other way counts as inactive or inconclusive)
Method in brief: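 After 4 h attachment on collagen I, HepG2 cells were dosed with compound alongside LipidTOX Red, kept 24 h at 37 C, fixed, and imaged for lamellar phospholipid pits.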

[18] = molecular target: Androgen receptor (Homo sapiens) (UniProt P10275); experiment: qHTS assay to identify small molecule antagonists of the androgen receptor (AR) signaling pathway using the MDA cell line in the presence of 0.5 nM R1881 (AID 1259243); further: nearly all actives have a fitted effect of over 50% in size
Method in brief: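 Cells: MDA-kb2 (MMTV-luc). Stimulus: 0.5 nM R1881. Time: 16 hr, 37C, no CO2. Detection: ONE-Glo luminescence after 30 min at RT.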

[19] = molecular target: Androgen receptor (Homo sapiens) (UniProt P10275); experiment: qHTS assay to identify small molecule agonists of the androgen receptor (AR) signaling pathway in the presence of an antagonist (AID 1259381; calls by dose curve; further: nearly all actives have a fitted effect of over 15% in size)
Method in brief: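 AR antagonist background: nilutamide 3.0uM final. Cell line: MDA-kb2, MMTV-driven luciferase, responsive to both AR and GR. Exposure 16hr, 37C, no CO2; ONE-Glo luminescence.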

Measured: Potency

Thyrotropin receptor (Homo sapiens), sequence (P16473 whole entry, looked up): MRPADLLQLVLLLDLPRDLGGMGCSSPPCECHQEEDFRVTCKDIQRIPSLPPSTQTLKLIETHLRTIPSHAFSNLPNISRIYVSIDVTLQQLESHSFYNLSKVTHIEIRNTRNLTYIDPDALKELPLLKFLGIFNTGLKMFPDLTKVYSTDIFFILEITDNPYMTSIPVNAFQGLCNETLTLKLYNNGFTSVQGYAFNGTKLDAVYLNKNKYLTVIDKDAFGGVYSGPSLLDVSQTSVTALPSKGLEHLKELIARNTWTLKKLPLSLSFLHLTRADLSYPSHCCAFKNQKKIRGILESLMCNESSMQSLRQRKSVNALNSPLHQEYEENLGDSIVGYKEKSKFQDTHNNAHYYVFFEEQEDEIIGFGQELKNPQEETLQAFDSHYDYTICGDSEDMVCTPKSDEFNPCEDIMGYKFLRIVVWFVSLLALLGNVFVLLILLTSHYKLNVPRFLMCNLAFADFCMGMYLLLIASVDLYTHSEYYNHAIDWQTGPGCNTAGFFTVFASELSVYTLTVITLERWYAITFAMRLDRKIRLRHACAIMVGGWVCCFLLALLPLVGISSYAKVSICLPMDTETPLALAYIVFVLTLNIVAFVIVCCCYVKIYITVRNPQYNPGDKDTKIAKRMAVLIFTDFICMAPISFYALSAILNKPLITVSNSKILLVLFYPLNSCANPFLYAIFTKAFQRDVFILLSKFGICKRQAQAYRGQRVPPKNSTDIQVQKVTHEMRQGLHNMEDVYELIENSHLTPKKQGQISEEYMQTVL
Androgen receptor (Homo sapiens), sequence (P10275 whole entry, looked up): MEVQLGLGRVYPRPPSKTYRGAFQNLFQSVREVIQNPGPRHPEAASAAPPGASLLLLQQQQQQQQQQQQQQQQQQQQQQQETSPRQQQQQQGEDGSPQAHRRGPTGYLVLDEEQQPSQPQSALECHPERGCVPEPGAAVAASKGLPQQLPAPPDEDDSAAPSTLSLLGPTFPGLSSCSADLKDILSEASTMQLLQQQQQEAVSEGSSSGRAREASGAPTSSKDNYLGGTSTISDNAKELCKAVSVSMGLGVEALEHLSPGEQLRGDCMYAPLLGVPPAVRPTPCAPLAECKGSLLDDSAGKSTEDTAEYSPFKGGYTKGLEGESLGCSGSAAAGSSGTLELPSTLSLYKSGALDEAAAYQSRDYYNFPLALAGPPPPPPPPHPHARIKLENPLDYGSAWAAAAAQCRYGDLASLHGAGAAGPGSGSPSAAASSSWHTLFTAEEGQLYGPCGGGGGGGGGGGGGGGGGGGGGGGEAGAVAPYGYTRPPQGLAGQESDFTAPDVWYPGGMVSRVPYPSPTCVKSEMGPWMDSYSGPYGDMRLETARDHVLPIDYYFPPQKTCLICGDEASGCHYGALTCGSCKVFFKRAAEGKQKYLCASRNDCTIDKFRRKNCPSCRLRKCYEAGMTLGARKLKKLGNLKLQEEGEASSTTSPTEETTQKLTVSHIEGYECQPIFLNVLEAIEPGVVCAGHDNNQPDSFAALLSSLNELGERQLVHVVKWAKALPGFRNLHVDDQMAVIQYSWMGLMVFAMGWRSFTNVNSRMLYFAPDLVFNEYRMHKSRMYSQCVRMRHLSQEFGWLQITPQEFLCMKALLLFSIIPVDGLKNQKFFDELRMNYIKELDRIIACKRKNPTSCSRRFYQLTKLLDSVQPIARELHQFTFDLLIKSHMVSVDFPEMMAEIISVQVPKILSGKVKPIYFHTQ
Estrogen receptor beta (Homo sapiens), sequence (Q92731 whole entry, looked up): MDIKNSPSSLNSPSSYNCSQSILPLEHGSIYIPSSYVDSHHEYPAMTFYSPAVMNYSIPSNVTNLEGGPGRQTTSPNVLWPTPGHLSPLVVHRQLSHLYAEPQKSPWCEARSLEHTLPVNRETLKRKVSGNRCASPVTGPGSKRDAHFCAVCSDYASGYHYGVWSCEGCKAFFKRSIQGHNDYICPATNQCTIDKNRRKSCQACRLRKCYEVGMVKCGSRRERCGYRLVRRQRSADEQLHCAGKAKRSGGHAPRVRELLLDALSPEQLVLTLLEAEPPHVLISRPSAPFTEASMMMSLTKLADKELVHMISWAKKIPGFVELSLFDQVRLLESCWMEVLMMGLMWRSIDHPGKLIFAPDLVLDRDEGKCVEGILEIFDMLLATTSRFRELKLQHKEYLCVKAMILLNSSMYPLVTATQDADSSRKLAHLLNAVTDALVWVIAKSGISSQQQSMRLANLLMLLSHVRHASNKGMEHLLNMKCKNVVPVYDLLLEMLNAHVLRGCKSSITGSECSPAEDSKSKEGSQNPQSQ
Estrogen receptor (Homo sapiens), sequence (P03372 whole entry, looked up): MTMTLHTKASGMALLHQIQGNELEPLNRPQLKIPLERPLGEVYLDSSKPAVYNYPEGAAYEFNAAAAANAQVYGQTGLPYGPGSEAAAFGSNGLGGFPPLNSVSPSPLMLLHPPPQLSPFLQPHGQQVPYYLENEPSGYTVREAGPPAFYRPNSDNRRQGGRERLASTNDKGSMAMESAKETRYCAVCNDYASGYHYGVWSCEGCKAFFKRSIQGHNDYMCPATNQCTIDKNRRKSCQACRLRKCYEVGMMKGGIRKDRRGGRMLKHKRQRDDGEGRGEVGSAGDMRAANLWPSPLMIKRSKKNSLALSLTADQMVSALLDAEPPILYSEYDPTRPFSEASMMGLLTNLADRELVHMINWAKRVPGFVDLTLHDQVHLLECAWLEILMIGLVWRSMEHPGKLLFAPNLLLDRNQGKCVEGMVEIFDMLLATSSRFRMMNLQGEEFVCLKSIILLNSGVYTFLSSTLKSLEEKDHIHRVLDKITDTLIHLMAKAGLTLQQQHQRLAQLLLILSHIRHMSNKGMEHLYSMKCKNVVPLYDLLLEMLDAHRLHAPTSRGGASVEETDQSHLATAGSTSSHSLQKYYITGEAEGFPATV

O=S(=O)(O)c1ccccc1
inactive: [1] | [2] | [3] | [4] | [5] | [6] | [7] | [8] | [9] | [10] | [11]

CC(C)(C)c1cc(Cc2cc(C(C)(C)C)c(O)c(C(C)(C)C)c2)cc(C(C)(C)C)c1O
inactive: [1] | [12] | [2] | [3] | [4] | [5] | [6] | [7] | [13] | [14] | [8] | [15] | [9] | [16] | [10] | [11]

CCCCOC(=O)c1ccc(N)cc1
inactive: [1] | [12] | [17] | [2] | [3] | [4] | [5] | [6] | [7] | [13] | [8] | [15] | [9] | [16] | [10] | [11]

COc1ccc(OC)cc1
inactive: [1] | [12] | [2] | [3] | [4] | [5] | [6] | [7] | [8] | [15] | [9] | [16] | [10] | [11]

CC(C)CCCCCCCOC(=O)CCCCC(=O)OCCCCCCCC(C)C
inactive: [1] | [2] | [3] | [4] | [5] | [6] | [7] | [8] | [15] | [9] | [10] | [11]

Cc1ccc(S(=O)(=O)N=C=O)cc1
6 µM (active) and inactive: [7]
16.9 µM (active) and inactive: [4]
23.9 µM (active) and inactive: [5]
inactive: [1] | [12] | [2] | [3] | [6] | [13] | [8] | [15] | [16] | [10] | [11]

CCCCCCCO
inactive: [1] | [12] | [2] | [3] | [4] | [5] | [6] | [7] | [13] | [14] | [8] | [15] | [9] | [16] | [10] | [11]

CC(C)(C#N)c1cc(Cn2cncn2)cc(C(C)(C)C#N)c1
inactive: [1] | [17] | [2] | [3] | [4] | [5] | [6] | [7] | [13] | [8] | [9]

CCNC(=S)NCC
inactive: [1] | [12] | [2] | [3] | [4] | [5] | [6] | [7] | [13] | [8] | [9] | [16] | [10] | [11]

N#Cc1ccccc1
inactive: [1] | [2] | [3] | [4] | [5] | [6] | [7] | [13] | [14] | [8] | [10] | [11]

CCCCCCCCCCCC(=O)OC
inactive: [1] | [12] | [2] | [3] | [4] | [5] | [6] | [7] | [13] | [8] | [15] | [9] | [16] | [10] | [11]

COc1ccc(C)cc1N
inactive: [1] | [18] | [12] | [2] | [3] | [4] | [5] | [6] | [7] | [8] | [19] | [9] | [16] | [10] | [11]

CC1(C)S[C@@H]2[C@H](NC(=O)COc3ccccc3)C(=O)N2[C@H]1C(=O)O
inactive: [1] | [12] | [2] | [3] | [4] | [5] | [6] | [7] | [8] | [9] | [16] | [10] | [11]

O=C1CCCC1
inactive: [1] | [12] | [2] | [3] | [4] | [5] | [6] | [13] | [8] | [15] | [9] | [16]

O=C(O)c1ccc(C(=O)O)c(C(=O)O)c1
inactive: [1] | [18] | [12] | [2] | [3] | [4] | [5] | [6] | [7] | [8] | [19] | [9] | [16] | [10] | [11]

COC(=O)CCCC(=O)OC
inactive: [1] | [2] | [3] | [4] | [5] | [6] | [7] | [8] | [15] | [9] | [10] | [11]

O=S(=O)(O)c1ccc(N=Nc2c(O)ccc3cc(S(=O)(=O)O)ccc23)cc1
inactive: [12] | [2] | [3] | [6] | [7] | [15] | [9] | [16]
active: [1] 54.7 µM and 27.3 µM | [4] 30.8 µM and 30.6 µM | [5] 27.4 µM and 27.3 µM | [8] 54.7 µM and 30.6 µM

C=C(C)[C@H]1CC=C(C)C(=O)C1
inactive: [1] | [2] | [3] | [4] | [5] | [6] | [7] | [13] | [14] | [8] | [10] | [11]

c1ccc2c(c1)Cc1ccccc1-2
inactive: [1] | [12] | [2] | [3] | [4] | [5] | [6] | [7] | [13] | [14] | [8] | [15] | [16] | [10] | [11]
